From PubChem BioAssay (NCATS)
Results filed as inconclusive are left out. Entries that show only a call come without a potency. The source made the active and inactive calls. Calls follow the shape of the full dose curve; tested in HEK293 reporter line.

Assay: qHTS for Inhibitors of the Functional Ribonucleoprotein Complex (vRNP) of Lassa (LASV) Arenavirus: LASV Primary Screen - GLuc reporter signal (AID 1347082); also: nearly all actives have a fitted effect of over 60% in size
Details: LASV minigenome vRNP, Gaussia luciferase reporter; series mostly up to 57.5 µM
With `O=C(c1ccccc1)C(O)c1ccccc1` (stereo not drawn) the Potency was “inactive”.
For `CC1(C)O[C@@H]2C[C@H]3[C@@H]4C[C@H](F)C5=CC(=O)C=C[C@]5(C)[C@@]4(F)[C@@H](O)C[C@]3(C)[C@]2(C(=O)CO)O1`, the Potency was “inactive”.
In the case of `CCCCOC(=O)CC(CC(=O)OCCCC)(OC(C)=O)C(=O)OCCCC`, the Potency is reported as “inactive”.
For `CCN(CC)C(=O)/C(C#N)=C/c1cc(O)c(O)c([N+](=O)[O-])c1`, the Potency was “inactive”.
For `Cc1ccc(S(=O)(=O)NC(=O)NC2CCCCC2)cc1`, the Potency was “inactive”.
In the case of `Cc1ccccc1N1CCN(CCc2nnc3n2CCCC3)CC1`, the Potency is reported as “inactive”.
With `C/C=C1\[C@H]2C=C(C)C[C@]1(N)c1ccc(=O)[nH]c1C2` the Potency was “inactive”.
With `CC(=O)N[C@@H](CCC(=O)O)C(=O)O` the Potency was “inactive”.
With `Oc1ccccc1-c1nnco1` the Potency was “inactive”.
In the case of `Cc1cc(C(C#N)c2ccc(Cl)cc2)c(Cl)cc1NC(=O)c1cc(I)cc(I)c1O` (stereo not drawn), the Potency is reported as “inactive”.
With `CC(=O)OCC(=O)[C@@]1(O)CC[C@H]2[C@@H]3CCC4=CC(=O)C=C[C@]4(C)[C@@]3(F)[C@@H](O)C[C@@]21C` the Potency was “inactive”.
In the case of `Cc1ccsc1/C=C/C1=NCCCN1C`, the Potency is reported as “inactive”.
With `COc1cc2c3cc1Oc1cc(ccc1O)C[C@@H]1c4c(cc(OC)c(O)c4Oc4ccc(cc4)C[C@@H]3N(C)CC2)CC[N+]1(C)C` the Potency was “inactive”.
In the case of `CCCCCCCCCCCCCCCC(=O)O`, the Potency is reported as “inactive”.
For `C[N+](C)(C)CCCCCC[N+](C)(C)C`, the Potency was “inactive”.
With `CC(N=C(NC#N)Nc1ccncc1)C(C)(C)C` (stereo not drawn) the Potency was “inactive”.
In the case of `CC(C)=CCC/C(C)=C/CO`, the Potency is reported as “inactive”.
In the case of `COc1ccc(C2CNC(=O)C2)cc1OC1CCCC1` (stereo not drawn), the Potency is reported as “inactive”.
In the case of `C[C@@H]1CN(c2c(F)c(F)c3c(=O)c(C(=O)O)cn(C4CC4)c3c2F)C[C@H](C)N1`, the Potency is reported as “inactive”.
With `CC12CCC(CC1)C(C)(C)O2` the Potency was “inactive”.
With `Cc1cccc(C(=O)O)c1O` the Potency was “inactive”.
For `O=C(O)Cc1sc(-c2ccccc2)nc1-c1ccc(Cl)cc1`, the Potency was “inactive”.
In the case of `CC(C=CC1=C(C)CCCC1(C)C)=CC=CC(C)=CC(=O)O`, the Potency is reported as “inactive”.
With `O=C(CS(=O)Cc1ccco1)NC/C=C\COc1cc(CN2CCCCC2)ccn1` (stereo not drawn) the Potency was “inactive”.
With `Cc1coc2ccccc2c1=O` the Potency was “inactive”.
In the case of `COP(=O)(OC)OC(c1ccc(Cl)cc1)P(=O)(OC)OC` (stereo not drawn), the Potency is reported as “inactive”.
In the case of `Oc1ccc(OCc2ccccc2)cc1`, the Potency is reported as “inactive”.
With `Cn1c(=O)c2c(ncn2CC(=O)O)n(C)c1=O` the Potency was “inactive”.
With `Nc1nc(N)nc(-c2cc(Cl)ccc2Cl)n1` the Potency was “inactive”.
For `CC1(C)OC(=O)NC1=O`, the Potency was “inactive”.
In the case of `CC(=O)CC(c1ccc([N+](=O)[O-])cc1)c1c(O)c2ccccc2oc1=O` (stereo not drawn), the Potency is reported as “inactive”.
In the case of `O=C1OC2(c3ccccc31)c1cc(Br)c(O)c(Br)c1Oc1c2cc(Br)c(O)c1Br`, the Potency is reported as “inactive”.
In the case of `NS(=O)(=O)c1cc(-c2nn[nH]n2)c(NCc2cccs2)cc1Cl`, the Potency is reported as “inactive”.
In the case of `COc1c2occc2cc2ccc(=O)oc12`, the Potency is reported as “inactive”.
For `CCCCCCCCCCCCCCCCCC(=O)O`, the Potency was “inactive”.
With `CCN(CC)C(C)CN1c2ccccc2Sc2ccccc21` (stereo not drawn) the Potency was “inactive”.
With `CCOC(N)=O` the Potency was “inactive”.
With `O=C1NCC2(CCN(CCc3ccccc3)CC2)O1` the Potency was “inactive”.
